Screening results from PubChem BioAssay.
TrxR1 substrate: is turned over as a substrate by rat TrxR1; Potency, µM (highest dose often 114 µM), inactives show at the highest dose activity change, negative = substrate turnover; AID 588456; purified TrxR1 substrate turnover, NADPH consumption readout; actives 0.01% (n = 390,000); also: % is scaled to controls: 0 for no effect and ±100 for the full control effect; nearly all actives have a fitted effect of over 50% in size
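Rat TrxR1, dispensed at 90 nM, was prereduced with 400 uM NADPH (final) for 5 min at ~22 deg C, then incubated with compound 15 min before 400 uM selenite. A first-read NADPH fluorescence drop versus no-compound background flagged substrates.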
Vif-A3G inh: Vif-A3G binding inhibition; actives 0.076% (n = 410,000); Potency, µM (top dose mostly 46.1 µM), inactives show top-dose activity, negative = active, usual class: inhibitors; HeLa A3G-eYFP + Vif (tagged APOBEC3G with the HIV-1 protein that degrades it), YFP fluorescence, overnight; Q9HC16; also: % is scaled to controls: 0 for no effect and ±100 for the full control effect; nearly all actives have a fitted effect of over 60% in size
Target sequence (Q9HC16 whole entry, looked up): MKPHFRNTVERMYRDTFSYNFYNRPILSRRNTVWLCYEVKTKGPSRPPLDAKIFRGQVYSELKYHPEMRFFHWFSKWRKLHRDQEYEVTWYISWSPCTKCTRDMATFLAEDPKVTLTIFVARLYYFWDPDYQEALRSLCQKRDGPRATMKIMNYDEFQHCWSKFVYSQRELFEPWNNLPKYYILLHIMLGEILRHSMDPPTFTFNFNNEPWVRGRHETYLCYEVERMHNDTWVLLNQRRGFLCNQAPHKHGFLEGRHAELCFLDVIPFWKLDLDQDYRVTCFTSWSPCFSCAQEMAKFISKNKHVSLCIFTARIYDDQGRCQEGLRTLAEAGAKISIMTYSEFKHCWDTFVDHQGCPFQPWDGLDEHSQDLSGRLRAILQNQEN
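HeLa cells stably expressing Vif and C-terminally eYFP-tagged A3G, seeded overnight at 37 deg C, then exposed to compound by pintool overnight at 37 deg C. Rise in yellow fluorescence (Ex 488/Em 500-530, Acumen) marks blocked Vif-driven A3G degradation.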
VDR inhibitor: vitamin D3 receptor (human) inhibition | Potency, µM, without a hit: max response, negative = inhibition, hits mostly inhibitors | VDR-SRC2-3 peptide fluorescence polarization, 2 h | AID 504847 | actives 0.93% (n = 400,000); also: % is scaled to controls: 0 for no effect and ±100 for the full control effect
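VDR–SRC2-3 interaction, FP format. Cmpds 23 nl via pintool, brief spin, 2 h ambient incubation.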
Vif-A3F inh: inhibitors of Vif-A3F interaction. HeLa A3F-eYFP + Vif (tagged APOBEC3F with the HIV-1 protein that degrades it), YFP fluorescence increase. Potency, µM (series often up to 46.1 µM), for inactives: at the highest dose activity, negative = active. actives 0.2% (n = 390,000); also: % of control where 0% means no effect; nearly all actives have a fitted effect of over 65% in size
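Fluorescence increase (Ex 488/Em 500-530) after overnight compound treatment at 37 deg C flags inhibition of Vif-driven A3F-eYFP loss in stable HeLa A3F-eYFP/Vif cells seeded overnight beforehand.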
TrxR1 inh: rat TrxR1 inhibition; AID 588453; actives 1% (n = 390,000); Potency, µM (series often up to 114 µM), without a hit: at the top dose activity change, negative = inhibition, usual class: inhibitors; O89049; recombinant rTrxR1, NADPH fluorescence consumption, selenite substrate; also: % is scaled to controls: 0 for no effect and ±100 for the full control effect; nearly all actives have a fitted effect of over 65% in size
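Rat TrxR1 (90 nM in the dispensed reagent) was pre-reduced with 400 uM NADPH for 5 min at room temperature, then incubated with compound for 15 min. After 400 uM selenite was added, NADPH fluorescence (Ex 340/Em 450 nm) was followed for 8 min.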
* hit, by the source's call; ? = inconclusive; / = not tested or not shown; ! = a repeat was not active; [ ] = another dose, or the depositor's remark. In the library only some 1.8% were active in any assay of this set; here they are far more common. Calls follow the shape of the dose curve; as a rule, active = well fitted curve in the direction sought with a large enough effect; inconclusive = small, poorly fitted or top-dose-only effect, or another doubt; inactive = no such curve, though single readings can be large; an effect the other way counts as inactive or inconclusive. Potency is read from the fitted curve at half-maximal effect.

SMILES | TrxR1 substrate | Vif-A3G inh | VDR inhibitor | Vif-A3F inh | TrxR1 inh
CCCS(=O)(=O)NCCc1csc2nc(-c3ccc(OC)cc3)nn12 | 1%[57.1 µM] | 1% | 9% | 0% | 4%[57.1 µM]
O=C(/C=C/c1ccco1)N(Cc1cccc(F)c1)C1CCS(=O)(=O)C1 (centres undefined) | -4% | -1% | 11% | -5% | 35µM*
CN(C)CCN(C(=O)CCS(=O)(=O)c1ccccc1)c1nc2c(F)cccc2s1 | -8% | 0% | -14% | -4% | 25µM*
Cc1cc(C)nc(SCC(=O)Oc2ccc3oc(=O)cc(C)c3c2)n1 | 10%[57.1 µM] | 1% | -9% | -8% | 1µM*
O=C1c2cccnc2C(=O)N1c1nc(-c2ccccc2)cs1 | 10% | -3% | / | / | 7%[0.0914 µM]
CCCS(=O)(=O)c1ncc(Cl)c(C(=O)N2CCN(c3ccc(OC)cc3)CC2)n1 | 5%[57.1 µM] | -22% | ? | 5% | 8.9µM*
Cc1cc2oc3ccc(NCCCn4ccnc4)cc3c(=O)c2cc1C | -1% | ? | -5% | 22µM* | -7%
COc1cc([C@@H]2CC(=O)c3c(O)cc(O)cc3O2)ccc1O | / | / | 3% | / | /
COc1ccccc1-c1cc(C(F)(F)F)nc(S(=O)(=O)CCCC(=O)NCc2ccc(F)cc2)n1 | 149% | -24% | ? | 7% | ?
O=C1C=C(NCc2ccccc2)CCC1 | -3% | -1% | 5% | 6% | 6%
O=C1c2cccc3c(N4CCCCC4)ccc(c23)C(=O)N1c1cccc(O)c1 | -4% | ? | -5% | 4µM* | 12%[57.1 µM]
Cc1ccc(NC(=O)CSc2ccc(C(N)=O)cc2[N+](=O)[O-])cc1C | 3% | 0% | 22µM* | -3% | 23%[57.1 µM]
N#C/C(=C\c1ccc(C#N)cc1)C(=O)c1ccccc1 | 1%[57.1 µM] | -5% | 79µM* | -18% | ?
Cc1ccc2cc(CN(C(=O)c3ccco3)c3cccc(C)c3C)c(=O)[nH]c2c1 | 6% | -2% | ? | ? | 18µM*
CSCCC(=O)Nc1nc(-c2ccccn2)cs1 | 13%[57.1 µM] | 2% | ? | -31% | 17%[57.1 µM]
O=[N+]([O-])C(/C=C(/Cl)[N+](=O)[O-])=C(N1CCCCC1)N1CCCCC1 | -10%[57.1 µM] | 4% | 0% | 1% | 7.9µM*
COc1ccc(CC(=O)n2[nH]c(=O)ccc2=O)cc1OC | 11%[57.1 µM] | -5% | 45µM* | 6% | 3.5µM*
COC(=O)COc1ccc(C2Nc3c(Cl)ccc(C(=O)O)c3C3C=CCC32)cc1 (centres undefined) | 11% | 0% | ? | 15% | 13µM*
O=C(N/N=C/c1ccc([N+](=O)[O-])cc1)c1ccc(NS(=O)(=O)c2cccs2)cc1 | -12% | -10% | -4% | -2% | -6%
Cc1ccc(-c2nc(S(=O)(=O)c3ccc(C)cc3)c(N(C)C)o2)cc1 | 7% | -1% | ? | 6% | 25µM*
O=C(O)/C=C/C(=O)Nc1ccccc1SC(F)(F)F | 1% | 0% | -11% | 0% | 35µM*
Cc1csc(=O)n1CC(=O)OCc1nnc(-c2ccc([N+](=O)[O-])cc2)o1 | -2% | -3% | -1% | 1% | 5%
COc1ccc(OC)c2c1C(=O)c1ccccc1C2=O | 1%[57.1 µM] | -13% | 11% | -11% | 21%[57.1 µM]
COCCn1c(=O)c(-c2ccccc2)nc2cnc(Nc3cccc(OC)c3)nc21 | / | / | -14% | / | /
Cc1cccc(CN2Cc3cccc4c3[C@H](C=CC4)CC2=O)c1 | -3% | 1% | / | / | -11%
SMILES | TrxR1 substrate | Vif-A3G inh | VDR inhibitor | Vif-A3F inh | TrxR1 inh
O=C1NC(=O)C(Cc2ccc(OCCN3COc4ccccc4C3=O)cc2)S1 (centres undefined) | / | / | -19% | / | /
Cc1ccc(CN2CCN(C(=O)C3CCCO3)CC2)cc1 (centres undefined) | 13% | 0% | -3% | 0% | 13%
CCOC(=O)c1c2c(n(Cc3ccccc3)c1C)C(=O)C(=O)c1ccccc1-2 | -11%[11.4 µM] | -12% | 50µM* | -18% | -25%[57.1 µM]
O=C(O)CC(C(=O)O)N1C(=O)/C(=C/c2ccc(-c3nc4ccccc4s3)o2)SC1=S (centres undefined) | -30% | 5% | 50µM* | -17% | ?
CC(C)(C)c1ccc(Cn2cnc3c(cnn3C(C)(C)C)c2=O)cc1 | -1% | 3% | / | / | 13%
CC[C@@]1(c2ccccc2)C(=O)N(C(=O)OC)N1C(=O)OC | 3% | 0% | ? | 5% | 1.3µM*
O=c1c(O)cccc2cc(O)c(O)c(O)c12 | -8% | -1% | 20µM*! | -34% | -23%
O=C(O)c1ccc(NNC(=S)Nc2cc(C(F)(F)F)ccc2Cl)cc1 | -2% | 2% | 22µM* | -15% | 32%
COc1ccc(C(=O)c2coc(-c3ccccc3C(=O)O)c2C(=O)O)cc1 | -8% | 3% | -1% | -2% | -9%
CCOc1ccc2nc(N3C(=O)/C(=C/c4ccc(Cl)cc4)NC3=S)sc2c1 | 8%[57.1 µM] | -3% | -13% | 5µM* | 23%[57.1 µM]
CC(=O)n1cc(CO)c2ccccc21 | -4% | 1% | -2% | 2% | 9%
COc1ccc(CN(C(=O)/C=C/C(=O)c2ccc(OC)cc2O)C(C(=O)NC2CCCCC2)c2ccncc2)cc1 (centres undefined) | -4% | 0% | -22% | 5% | -1%
CC1CCN(C(=O)CSc2nc3ncccc3[nH]2)CC1 | -7% | 0% | -15% | -2% | 8%
Cc1ccc(NC(=S)NNc2ccc([N+](=O)[O-])cc2S(=O)(=O)Nc2ccccc2C(=O)O)cc1C | -10% | 3% | 40µM* | -7% | ?
COc1ccc(/C=C/c2cc(O)cc(O[C@H]3OC(CO)C(O)C(O)C3O)c2)cc1 (some centres undefined) | / | / | 3% | / | /
O=S1(=O)CCOC[C@H](c2ccccc2)N1Cc1ccc(F)cc1 | -1% | -3% | / | / | 13%
CC1=NN(Cc2ccccc2)C(=O)C1C(c1ccccc1)C(C#N)C#N (centres undefined) | 0% | -7% | ? | 0% | ?
Cc1cc(S(=O)(=O)ON2C(=O)c3ccccc3C2=O)ccc1F | 25% | -8% | 32µM* | -18% | ?
c1csc(CNc2ncncc2-c2ccoc2)c1 | / | / | 50µM* | / | /
Cc1ccc(C(=O)Nc2cc(S(=O)(=O)N3CCOCC3)ccc2N2CCCC2)cc1 | 1% | -12% | 0% | -9% | 13%
NNC(=O)CN1C(c2ccccc2Br)=Nc2ccc(Br)cc2C1c1ccccc1 (centres undefined) | -11% | -5% | 71µM* | 3% | -12%
COc1ccc(OC)c(-c2csc(-c3c(N)c(C(=O)c4ccc(Cl)cc4)n4ccccc34)n2)c1 | -3% | / | 1% | / | 9%
CCOc1ccc(-n2c(C)cc(/C=C3/C(=N)N4C(=NC3=O)SN=C4S(C)(=O)=O)c2C)cc1 | -4% | 0% | ? | -32% | -13%
Cn1c(/C=C/c2ccc(Br)cc2)c([N+](=O)[O-])c(=O)n(C)c1=O | -1%[57.1 µM] | -21% | 50µM* | 13% | -2%[57.1 µM]
COc1ccc2nc3sc(C(=O)Nc4cc(Cl)c(OC)cc4OC)cc3cc2c1 | -3% | ? | -6% | 7.1µM* | 13%
O=C(CCl)Nc1nc(-c2ccco2)c(-c2ccco2)s1 | -2% | ? | -15% | 1% | 13µM*
O=c1[nH]c2cc3c(cc2cc1CN(Cc1ccccc1)Cc1nnnn1Cc1ccco1)OCCO3 | 22% | -2% | ? | -2% | 18µM*
NC(=O)c1c(/N=C/c2cccs2)sc2c1CCCC2 | -2% | -1% | ? | 11% | 40µM*
CC(C)=NNc1nc2c(c(=O)[nH]c(=O)n2C)n1CCCc1ccccc1 | 8% | -6% | 1% | 0% | 1%
